Measured values taken from PubChem BioAssay AID1851 (National Center for Advancing Translational Sciences (NCATS), 2009).
“And” between values parts separate entries of the source, which are not always exact repeats. Identical values can stand only once. Among all 16,000 compounds or so, about 5,700 (36%) were called active. Another 24% or so got no clear call; they are omitted. Calls follow the shape of the dose curve; as a rule, active = well fitted curve in the direction sought with a large enough effect; inconclusive = small, poorly fitted or top-dose-only effect, or effect the other way; inactive = no such curve, though single readings can be large or run the other way. Some of the results follow. Peptide text beside a SMILES is read from it. * marks the point of attachment. Cbz = O=C(OCc1ccccc1)*

molecular target: Cytochrome P450 1A2 (Homo sapiens) (UniProt P05177); assay: Cytochrome panel assay with activity outcomes; details: recombinant CYP, pro-luciferin dealkylation, luminescence, p450-cyp1a2; series mostly up to 57.1 µM; activity, negative = inhibition: at the top concentration
% is scaled to controls: 0 for no effect and ±100 for the full control effect.

Sequence of Cytochrome P450 1A2 (Homo sapiens) (P05177 whole entry, looked up): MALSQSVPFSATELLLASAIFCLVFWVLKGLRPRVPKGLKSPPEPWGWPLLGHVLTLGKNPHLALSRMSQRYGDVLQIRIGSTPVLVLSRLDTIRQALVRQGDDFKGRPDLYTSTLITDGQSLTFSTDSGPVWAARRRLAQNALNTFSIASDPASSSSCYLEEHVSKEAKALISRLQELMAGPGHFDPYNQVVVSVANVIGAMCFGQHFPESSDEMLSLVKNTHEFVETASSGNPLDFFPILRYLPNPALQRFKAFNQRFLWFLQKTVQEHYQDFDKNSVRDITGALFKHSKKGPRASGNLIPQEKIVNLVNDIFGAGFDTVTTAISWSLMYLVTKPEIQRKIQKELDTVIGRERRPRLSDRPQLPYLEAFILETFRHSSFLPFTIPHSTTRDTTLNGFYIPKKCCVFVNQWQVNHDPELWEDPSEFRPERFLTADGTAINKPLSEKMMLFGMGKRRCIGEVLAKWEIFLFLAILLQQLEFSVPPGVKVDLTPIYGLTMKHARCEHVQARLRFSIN

| Compound | AC50 | activity, negative = inhibition |
| --- | --- | --- |
| O=c1c2c(nc3c(-c4ccccc4)c[nH]n13)CCC2 | 5.62 µM (active) | – |
| O=C(NCCCn1ccnc1)c1ccc(Br)c(S(=O)(=O)N2CCOCC2)c1 | 1.78 µM (active) | – |
| COC(=O)CCC(NC(=O)OCc1ccccc1)C(=O)NC(CC(C)C)C(=O)OC (configuration not stated) (Cbz-Glu(OMe)-Leu-OMe; configuration not given here) | – | 7.39% (inactive) |
| COC(=O)[C@@]1(Cc2ccc(OC)cc2)[C@@H]2C(=CC(=O)[C@H]2CC(=O)C(=O)N(C)C)CN1C(=O)c1ccccc1 | – | 1.41% (inactive) |
| CCOC(=O)c1cc2c(C(F)(F)F)cc(-c3ccccc3)nc2o1 | 3.55 µM (active) | – |
| COc1ccc(CNC(C)(C)C)cc1Cl | – | 4.33% (inactive) |
| CN1CCN(NC(=O)CN2C(=O)/C(=C/c3c(Cl)cccc3Cl)SC2=S)CC1 | – | -7.84% (inactive) |
| CCOc1ccc(CNC(=O)C2CC(=O)N(C3CCCC3)C2)cc1OC (configuration not stated) | – | -12.7% (inactive) |
| Cc1nc2cnc(N(C)C)nc2n(CCC#N)c1=O | 10 µM (active) | – |
| COc1cc(/C=C(/C#N)c2nc3ccccc3[nH]2)ccc1OCC(=O)Nc1ccccc1C | – | 2.56% (inactive) |
| COc1ccc(-c2cc3ccccc3n2CC(O)CNCCO)cc1 (configuration not stated) | – | -21.9% (inactive) |
| O=S(=O)(c1ccc(F)cc1)N1CCCC(CO)C1 (configuration not stated) | – | 2.77% (inactive) |
| COC(=O)Nc1nc2ccc(SC(C)C)cc2[nH]1 | 0.501 µM (active) | – |
| CCOC(=O)N1CCN(C(=O)c2ccc(OC)c(OC)c2)CC1 | – | -0.0485% (inactive) |
| Cc1cnc(CNc2ncnc3ccc(-c4ccccc4Cl)cc23)cn1 | 6.31 µM (active) | – |
| O=C(C[C@@H](c1ccccc1)N1CCCCC1)c1ccccc1 | 1.26 µM (active) | – |
| O=C1C2C3C=CC(C2C(=O)N1CN1CCOCC1)C1C2C(=O)N(CN4CCOCC4)C(=O)C2C31 (configuration not stated) | – | -7.11% [at 11.4 µM] (inactive) |
| CCCCNc1c(C(=O)OCC)c(C)nc2c1cnn2CC | 63.1 nM (active) and 631 nM (active) | – |
| Oc1ccc([C@@H]2CNCc3sccc32)cc1O | – | 3.98% (inactive) |

| Compound | AC50 | activity, negative = inhibition |
| --- | --- | --- |
| O=C(C=C1SCCS1)/C=C/c1ccco1 | 11.2 µM (active) | – |
| O=C1OCCC1Sc1nnnn1-c1ccccc1 (configuration not stated) | – | -19.1% (inactive) |
| CC[C@@]1(O)C(=O)OCc2c1cc1n(c2=O)Cc2cc3c(CN(C)C)c(O)ccc3nc2-1 | – | -17.9% [at 2.29 µM] (inactive) |
| O=[N+]([O-])c1cccc(-c2nc(-c3ccncc3)no2)c1 | 0.631 µM (active) | – |
| CCCC[C@@H]1C[C@H]1C(NC(=O)c1ccco1)c1ccc(Cl)cc1 (some centres not stated) | 0.794 µM (active) | – |
| CCCCN1CCCC[C@H]1C(=O)Nc1c(C)cccc1C | 5.01 µM (active) | – |
| O=C(COC(=O)c1cccnc1Cl)c1ccccc1 | 11.2 µM (active) | – |
| CCOC(=O)c1cc2c(C)n(-c3ccc(C)cc3)c(C)c2ccc1=O | 12.6 µM (active) | – |
| O=C(NCc1ccco1)C(c1ccccc1)N(C(=O)Cc1cccs1)c1ccccc1F (configuration not stated) | inactive | – |
| O=C(N/N=C/c1ccc(O)cc1)c1ccc(COc2cc(Cl)ccc2Cl)o1 | 4.47 µM (active) | – |
| CC1CCC(O)([C@](C)(C(=O)O)c2ccccc2)CC1 (some centres not stated) | – | -4.6% [at 11.4 µM] (inactive) |
| Cc1cccc(OCC(=O)NNC(=O)CSc2ncc(C#N)c(N)n2)c1 | – | -11.1% (inactive) |
| O=[N+]([O-])/C=C\c1cc2ccccc2[nH]1 | 1.26 µM (active) | – |
| CN(C)c1ccc(-c2ccc3ncnc(NCc4ccccc4)c3c2)cc1 | 0.501 µM (active) | – |
| COc1ccccc1-c1nccc(NCc2cnc(C)cn2)n1 | 12.6 µM (active) | – |
| CN(C)CCCNc1ncnc2nc[nH]c12 | – | -16.6% [at 11.4 µM] (inactive) |
| COC(=O)c1[nH]c(C)c(/C(O)=C2\C(=O)C(=O)N(CCN(C)C)C2c2cccs2)c1C (configuration not stated) | – | -24.7% (inactive) |
| C#CCN(C)CCCOc1ccc(Cl)cc1Cl | 631 nM (active) and 158 nM (active) | – |
